# Measured values from PubChem BioAssay.
# Calls of active or inactive are those of the source.
# Legend:
# [1] = target: Albumin (Bos taurus) (UniProt P02769); assay: bovine serum albumin binders on microarray, profiling panel, artefact control for SMM control protein annotation, biochemical, small-molecule microarray, Alexa647 label, 635/667 nm fluorescence (AID 1118); conditions: BSA-A647 binding, fluorescence 635 nm, higher = more signal;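 further: score merges 667 nm emission intensity and signal-to-noise per printed compound spot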
# [2] = small-molecule microarray binders of probe aXIP, primary screen, biochemical, NeuroSMM set, 635/667 nm fluorescence (AID 1119); conditions: higher = more signal, called active from +8 up or from −8 down;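 further: probe is the protein aXip251-270 applied at 1 µg/mL to compound-printed slides; binding of probe to printed compounds measured as 667 nm fluorescence plus signal to noise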
# [3] = small-molecule binders of probe aNOTCH3, primary screen, biochemical, small-molecule microarray, 635/667 nm fluorescence (AID 1120); conditions: higher = more signal;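 further: probe is a biotin-tagged antibody raised against NOTCH3 rather than NOTCH3 protein; score merges spot fluorescence near 667 nm with spot signal to noise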
# [4] = small-molecule binders of probe aNOTCH2, primary screen, biochemical, small-molecule microarray, 635/667 nm fluorescence (AID 1121); conditions: higher = more signal;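 further: score merges feature fluorescence read at 667 nm with its signal to noise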
# [5] = target: Carbonic anhydrase 2 (Homo sapiens) (UniProt P00918); assay: CAII small-molecule binders, profiling panel, biochemical, small-molecule microarray, Alexa647-labelled CAII (AID 1122); conditions: CAII-A647 binding fluorescence, higher = more signal
# [6] = COS7 lysate on small-molecule microarray, probe aHis, 635 nm (AID 1123); conditions: COS7 cell lysate, fluorescence, higher = more signal;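 further: z-score combines 667nm fluorescence intensity with signal-to-noise per printed compound spot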
# [7] = compound binding in COS7 lysate, probe aLAP1, primary screen, cell lysate, small-molecule microarray (AID 1124); conditions: probe aLAP1, fluorescence, higher = more signal;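 further: lysate comes from COS7 cells expressing LAP1 and is applied at 0.3 µg/mL; score merges spot fluorescence near 667 nm with signal-to-noise over triplicate slides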
# [8] = test system: Sam68 (KHDRBS1); assay: Sam68 small-molecule binders, primary screen, biochemical, small-molecule microarray, 635 nm fluorescence (AID 1125); conditions: small-molecule microarray binding, higher = more signal;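 further: score merges 667 nm channel intensity with signal to noise over triplicate slides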
# [9] = test system: Chordin-like protein 2 (CHRDL2); assay: CHRDL2 small-molecule binders, primary screen, biochemical, small-molecule microarray, 635 nm fluorescence (AID 1126); conditions: small-molecule microarray binding, fluorescence 635 nm; higher = more signal;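 further: printed compound slides probed with Chrdl2 protein at 4 µg/mL for 1 h at 4 C; score merges 667 nm emission intensity with signal to noise over three replicate slides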
# [10] = target: Concanavalin-A (Canavalia ensiformis) (UniProt P02866); assay: ConA small-molecule binders, primary screen, artefact control for SMM control protein annotation, biochemical, small-molecule microarray, Alexa647 label, 635 nm (AID 1127); conditions: ConA-A647 binding fluorescence, higher = more signal;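 further: z combines 667 nm emission intensity with signal-to-noise across three replicate slides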
# Concanavalin-A (Canavalia ensiformis), sequence (P02866 whole entry, looked up): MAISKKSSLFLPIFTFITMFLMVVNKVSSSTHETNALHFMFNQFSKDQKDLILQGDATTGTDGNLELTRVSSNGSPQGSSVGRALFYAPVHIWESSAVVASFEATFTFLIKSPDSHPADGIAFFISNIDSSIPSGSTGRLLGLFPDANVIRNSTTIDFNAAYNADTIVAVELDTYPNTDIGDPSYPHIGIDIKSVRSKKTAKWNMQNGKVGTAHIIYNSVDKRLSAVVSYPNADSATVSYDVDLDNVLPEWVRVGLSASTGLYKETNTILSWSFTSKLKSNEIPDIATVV
# Albumin (Bos taurus), sequence (P02769 whole entry, looked up): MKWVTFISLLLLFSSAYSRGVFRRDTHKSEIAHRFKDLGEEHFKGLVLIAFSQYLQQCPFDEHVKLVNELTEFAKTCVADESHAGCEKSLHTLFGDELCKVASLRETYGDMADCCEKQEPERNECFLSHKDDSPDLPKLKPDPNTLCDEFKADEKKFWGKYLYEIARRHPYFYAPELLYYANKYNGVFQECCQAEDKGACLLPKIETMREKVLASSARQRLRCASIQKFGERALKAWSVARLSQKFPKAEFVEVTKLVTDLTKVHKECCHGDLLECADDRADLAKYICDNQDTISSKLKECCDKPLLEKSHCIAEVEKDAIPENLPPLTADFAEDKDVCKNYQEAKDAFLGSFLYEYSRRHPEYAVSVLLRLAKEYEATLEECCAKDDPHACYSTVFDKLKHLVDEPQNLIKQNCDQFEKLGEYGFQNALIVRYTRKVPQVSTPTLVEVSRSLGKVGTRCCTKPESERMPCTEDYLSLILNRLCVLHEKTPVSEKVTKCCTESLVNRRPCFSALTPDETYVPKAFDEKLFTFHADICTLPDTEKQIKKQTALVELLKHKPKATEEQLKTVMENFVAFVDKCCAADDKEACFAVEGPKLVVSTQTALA
Structure (SMILES),composite z-score [1],composite Z-score [2],composite z-score [3],composite z-score [4],composite z-score [5],composite z-score [6],composite z-score [7],composite z-score [8],composite z-score [9],composite z-score [10]
CC(C)C[C@H]1NC(=O)[C@@H](C)NC(=O)[C@@]23C(=O)N[C@@H](Cc4ccccc4)C2[C@H](C)[C@@]2(C)O[C@H]2C3/C=C/C/C=C\CNC1=O (stereo not given in full),0.239,-0.162 (inactive),-0.189,-0.202,0.686,0.394,-0.0995,0.997,0.831,0.124
CCOC(=O)C[C@H]1[C@H](OC(=O)c2ccc(-c3ccccc3)cc2)[C@@H](NC(=O)CC(C)C)c2cc(OCCCO)ccc2N1C(=O)Cc1ccc(OC)cc1,0.593,-0.244 (inactive),0.0582,0.0426,-0.0667,0.179,0.39,0.309,-0.213,-0.286
CCCCC(=C=CC[C@@H](O)c1cccc(OCCO)c1)C[C@@H](O)COCc1ccccc1,0.59,0.196 (inactive),-0.158,-0.104,0.441,0.696,0.117,-0.121,-0.598,-0.302
C[C@]1(C(=O)NCC(F)(F)F)c2ccccc2C(=O)N(Cc2ccc(OC(F)(F)F)cc2)[C@H]1c1ccc(CO)cc1,0.499,-0.568 (inactive),-0.179,-0.171,0.481,0.751,0.0891,0.185,-0.0339,0.422
C=CCC(OC(C)=O)[C@@H]1[C@@H](N(Cc2ccc(-c3cccc(C(F)(F)F)c3)o2)C(=O)Cc2ccc(OC)cc2)c2cc(OCCCO)ccc2N1C(=O)c1ccc2ccccc2n1 (stereo not given in full),-0.739,-0.117 (inactive),-0.0311,-0.0956,-0.165,0.516,-0.136,-1.29,0.763,-0.388
CC(C)[Si](C#CCCCC#N)(O[C@H](c1ccccc1)c1cn([C@H](C)c2ccccc2)nn1)C(C)C,0.221,-0.0102 (inactive),0.0357,-0.0405,0.506,0.879,0.0714,1.24,0.293,0.444
CC(C)CNC(=O)[C@@H]1c2ccccc2C(=O)N(CC23CC4CC(CC(C4)C2)C3)[C@H]1c1ccc(CO)cc1,0.486,0.642 (inactive),-0.004,-0.14,0.132,1.74,0.0747,0.985,-0.284,1.07
CN1C=C(C(=O)OCCS(C)(=O)=O)C(C(=O)OCCS(C)(=O)=O)=CC(CCCO)=CC1c1ccc(CN2CCCC2)cc1 (stereo not given),0.676,0.48 (inactive),0.405,-0.146,0.746,1.87,-0.197,1.3,0.369,0.907
C=CC[C@]1(C(=O)OC)N=C(c2ccc(OCCCO)cc2)O[C@H]1c1ccccc1N=[N+]=[N-],-0.899,0.0557 (inactive),0.734,0.26,0.429,2.87,0.198,1.3,1.14,1.09
CC(C)(C)OC(=O)CC[C@]1(C(=O)N2CCOCC2)N=C(c2ccc(OCCCO)cc2)O[C@H]1c1ccccc1CN=[N+]=[N-],0.508,0.341 (inactive),0.116,-0.0219,0.745,3.11,0.519,1.31,-0.227,0.977
COCCOC(=O)N1C(=O)[C@@]2(c3cc(C#CC4(O)CCCCCC4)ccc31)[C@H](C(=O)NC[C@H](O)c1ccccc1)[C@H]1C(=O)O[C@H](c3ccccc3)[C@H](c3ccccc3)N1[C@@H]2c1ccc(O)cc1,0.456,-0.275 (inactive),-0.0362,-0.0846,0.618,1.51,1.42,1.16,-0.112,1.09
CC(C)C[C@@H]1NC(=O)[C@@H]2C[C@H](C(=O)NCCCC[N+](C)(C)C)[C@H](c3ccc(O)cc3)N2C1=O,-0.857,0.541 (inactive),-0.0866,-0.153,0.705,0.83,0.678,1.09,1.37,1.02
C[C@H]1NC(=O)C([C@@H](C)OCc2ccccc2)NC(=O)[C@@]23C(=O)N[C@@H](Cc4ccccc4)C2[C@H](C)[C@@]2(C)O[C@H]2C3/C=C/C/C=C\CNC1=O (stereo not given in full),-0.224,-0.211 (inactive),-0.136,-0.177,0.661,0.234,-0.0311,-0.204,0.601,-0.401
O=C1C2C=CC(C(O)c3ccc([N+](=O)[O-])cc3)N(Nc3ccccc3)C2C(=O)N1c1ccccc1 (stereo not given),0.822,-0.0589 (inactive),0.261,-0.0591,0.77,1.42,-0.163,0.594,-0.225,0.49
COc1ccccc1CN1C(=O)c2ccccc2[C@](Cc2ccccc2I)(C(=O)NCCCN(C)C)[C@@H]1c1ccc(CO)cc1,0.0893,-0.105 (inactive),-0.243,-0.181,0.475,1.86,2.08,1.3,0.176,1.11
CCN(CC)c1ccc(N2CC=CC34O[C@@H]5C=CCOC(=O)[C@@H]5[C@H]3C(=O)N(CCO)[C@@H]4C2=O)cc1 (stereo not given in full),-0.869,2.39 (inactive),0.0035,-0.24,0.913,-0.368,-0.714,-0.683,-1.83,-1.14

Structure (SMILES),composite z-score [1],composite Z-score [2],composite z-score [3],composite z-score [4],composite z-score [5],composite z-score [6],composite z-score [7],composite z-score [8],composite z-score [9],composite z-score [10]
CCOC(=O)C1=C[C@@H](C(C)(C)C)N(S(=O)(=O)c2ccc(C)cc2)[C@H]1c1ccccc1Cl,0.981,0.102 (inactive),0.0203,0.0423,0.223,1.72,0.472,1.32,-0.584,1.12
C/C=C/CN(C(=O)C#Cc1ccccc1)[C@H](CO[Si](C)(C)C(C)(C)C)c1ccccc1,-0.907,-0.357 (inactive),-0.384,-0.22,0.599,0.043,-0.155,0.248,-0.553,-1.17
COC(=O)[C@]1(CO)N=C(c2ccc(OCCCO)cc2)O[C@@H]1c1ccccc1CN=[N+]=[N-],-0.421,0.277 (inactive),-0.122,-0.127,0.7,1.25,0.0153,0.363,0.265,0.257
C=CCC(OC(C)=O)[C@@H]1[C@@H](N(Cc2ccc(-c3ccccc3)cc2)C(=O)c2cccc3ccccc23)c2cc(OCCCO)ccc2N1C(=O)c1ccc2ccccc2c1 (stereo not given in full),0.002,-0.124 (inactive),-0.0377,-0.0368,0.0991,0.116,0.0105,0.263,-0.52,-0.31
CN(C)CCCC[C@@H]1NC(=O)[C@@H]2C[C@H](C(=O)NCCCCCCNC(=O)CS)[C@H](c3cccc(OCCO)c3)N2C1=O,-0.361,0.303 (inactive),-0.213,-0.0649,0.48,0.95,0.312,0.555,0.402,0.658
COCCOC(=O)N1C(=O)[C@@]2(c3cc(C#CCCO)ccc31)[C@H](C(=O)N1CCN(c3ncccn3)CC1)[C@H]1C(=O)O[C@H](c3ccccc3)[C@H](c3ccccc3)N1[C@@H]2c1ccc(O)cc1,0.506,0.168 (inactive),-0.236,-0.245,0.244,1.4,0.298,1.29,0.182,0.983
CCCCN1CC=CC23O[C@@H]4C=CCOC(=O)[C@@H]4[C@H]2C(=O)N(C(CO)C(C)C)[C@@H]3C1=O (stereo not given in full),-0.709,-0.0632 (inactive),-0.279,-0.14,0.321,-0.665,-0.304,-0.616,-0.0407,-0.868
COCCOC(=O)N1C(=O)[C@@]2(c3cc(C#CCC(C(=O)OC)C(=O)OC)ccc31)[C@H](C(N)=O)[C@H]1C(=O)O[C@H](c3ccccc3)[C@H](c3ccccc3)N1[C@@H]2c1ccc(OCCO)cc1,0.483,-0.0102 (inactive),0.0271,-0.0984,0.565,1.87,0.307,1.29,0.519,1.07
C=CCNC(=O)[C@@H]1[C@H]2C(=O)O[C@H](c3ccccc3)[C@H](c3ccccc3)N2[C@H](c2ccccc2OCCO)[C@@]12C(=O)N(C(=O)OCCOC)c1ccc(C#CCCO)cc12,0.538,-0.0086 (inactive),0.0807,-0.112,0.64,0.797,0.77,1.29,0.0117,0.953
O=C(NCC(F)(F)F)[C@@H]1c2ccccc2C(=O)N(CC23CC4CC(CC(C4)C2)C3)[C@H]1c1ccc(CO)cc1,0.15,0.251 (inactive),0.0981,-0.147,0.25,0.699,0.622,1.27,0.162,0.734
CCOC(=O)C1=CC[C@@H](c2ccccc2)N(S(=O)(=O)C[Si](C)(C)C)[C@H]1c1ccccc1,0.873,-0.17 (inactive),0.138,-0.0079,0.605,1.27,-0.203,1.34,0.302,1.02
O=C1C2C=CC(C(O)c3cccc(O)c3)N(Nc3ccccc3F)C2C(=O)N1c1ccccc1 (stereo not given),0.92,-0.539 (inactive),0.025,-0.141,0.756,-0.0811,-0.841,0.664,-0.406,0.0597
CC[C@H](C)C(=O)O[C@H]1CC[C@]2(C)C3=C(CCC2C1(C)C)[C@]1(C)CC[C@H]([C@H](C)CCCC(C)C)[C@@]1(C)CC3 (stereo not given in full),-0.0017,-0.014 (inactive),-0.0947,-0.146,-0.0247,0.627,-0.329,0.329,0.367,0.515
CCOC(=O)C1=C(C(=O)OCC)N(S(=O)(=O)CC[Si](C)(C)C)[C@H](c2ccccc2)CC1,0.565,-0.463 (inactive),0.112,-0.075,0.443,0.727,-0.102,1.3,-0.0267,1.14
COc1cc(OC)c(C(O)C2C=CC3C(=O)N(c4ccccc4)C(=O)C3N2Nc2ccccc2F)cc1Br (stereo not given),0.89,0.476 (inactive),0.378,-0.0664,0.693,2.91,0.408,1.34,-0.577,1.1
